GPR151 ag – activators of human GPR151, primary screen, cell-based, PathHunter beta-arrestin, luminescence; activation, % at 11.2 µM; PathHunter beta-arrestin GPR151 cells; actives 1% (n = 650,000); G-protein coupled receptor 151 (Homo sapiens), Q8TDV0; in the data active means activation above about 4.9%;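 further: 0% = median of compound wells and 100% = cells with positive control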
MITF inh – MITF inhibitors, primary screen, biochemical, AlphaScreen, human; Microphthalmia-associated transcription factor (Homo sapiens), O75030; AlphaScreen MITF homodimerization, bead proximity signal; inhibition, % at 2.6 µM; actives 0.91% (n = 650,000); in the data active means inhibition above about 50%;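 further: 0% = vehicle wells with protein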
FBW7 activator – FBW7 E3 ligase activators, primary screen, biochemical, AlphaScreen, human. F-box/WD repeat-containing protein 7 (Homo sapiens), Q969H0. AlphaScreen FBW7–phospho-cyclin E peptide binding, activator screen. normalized activity (activation), % at 26.1 µM. actives 0.13% (n = 650,000). AID 1259310, 2017; in the data active means normalized activity above about 1.9%;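 further: purified mutant Fbw7 with reduced substrate affinity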
Target sequence (Q969H0 whole entry, looked up): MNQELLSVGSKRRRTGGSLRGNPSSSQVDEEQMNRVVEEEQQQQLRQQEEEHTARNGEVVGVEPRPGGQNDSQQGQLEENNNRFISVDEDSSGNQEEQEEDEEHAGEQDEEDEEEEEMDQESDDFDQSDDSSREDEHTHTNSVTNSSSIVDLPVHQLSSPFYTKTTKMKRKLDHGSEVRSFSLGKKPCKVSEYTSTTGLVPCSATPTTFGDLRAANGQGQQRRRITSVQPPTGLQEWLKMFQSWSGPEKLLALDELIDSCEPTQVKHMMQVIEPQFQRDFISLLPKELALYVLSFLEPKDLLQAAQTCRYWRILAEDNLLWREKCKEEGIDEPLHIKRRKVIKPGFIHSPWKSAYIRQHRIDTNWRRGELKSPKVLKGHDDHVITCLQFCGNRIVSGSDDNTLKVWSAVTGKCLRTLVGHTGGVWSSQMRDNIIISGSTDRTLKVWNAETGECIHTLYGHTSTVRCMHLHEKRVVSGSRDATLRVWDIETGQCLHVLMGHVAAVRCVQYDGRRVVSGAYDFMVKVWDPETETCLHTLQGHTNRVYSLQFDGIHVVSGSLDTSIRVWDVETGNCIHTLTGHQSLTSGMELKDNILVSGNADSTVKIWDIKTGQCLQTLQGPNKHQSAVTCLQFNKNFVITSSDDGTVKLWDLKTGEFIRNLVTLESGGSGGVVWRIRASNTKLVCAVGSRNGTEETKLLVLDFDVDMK
TEAD-YAP block – TEAD-YAP interaction inhibition, primary screen, TEAD-YAP interaction inhibitor project, luminescence, HEK-TIYL cells; actives 1.4% (n = 640,000); inhibition, % at 9.12 µM; TEAD-Gal4/YAP UAS-luciferase luminescence; in the data active means inhibition above about 32%;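 further: 0% = median of test compound wells and 100% = reference inhibitor wells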
GPR151 conf act – GPR151 activators, triplicate retest, confirmation, cell-based, PathHunter beta-arrestin, luminescence; activation, % at 11.2 µM; 6,700 tested, under 10 active; GPR151 PathHunter beta-arrestin cells, 90 min; % of EA-reagent control over plate median; shares compounds with GPR151 ag;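 active means mean percent activation across replicates above the confirmation screen cutoff of 4.91%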
GPR119 counter – GPR119 activators in beta-arrestin cells, counter-screen for GPR151 activator project, cell-based, PathHunter beta-arrestin, luminescence, triplicate; actives 0.3% (n = 6,700); shares compounds with GPR151 ag; 90 min; 0 = compound-well median, 100 = enzyme-acceptor control; activation, % at 11.2 µM;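 active means mean percent activation in the counterscreen above 29.09%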;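 further: counterscreen on off-target GPR119 to flag nonselective hits from the GPR151 activator screen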
* marks the source's active call; other numbers are inactive results; . = not tested or not shown; ! = a repeat was not active. This is a sample that favours compounds with a hit; in the whole collection about 3.5% have one here.

SMILES	GPR151 ag	MITF inh	FBW7 activator	TEAD-YAP block	GPR151 conf act	GPR119 counter
COCCNC(=O)c1cccc(OC2CCN(C(C)CSC)CC2)c1 (stereo not drawn)	7.0*	-2	0	4	0	10
CCCNc1nc(-c2c(C)noc2C)nc2c1ncn2C1CCCCC1	5.5*	-1	0	-46	0	-4
Cc1c(C(=O)OC(C)C)sc(NC(=O)c2cc(Cl)ccc2Cl)c1C#N	1	-1	0	4	.	.
CCOc1nc(NC(=O)NS(=O)(=O)c2ccccc2)nc(-c2ccccc2)n1	5.0*	2	0	-1	0	1
O=C(NC(c1ccccc1Cl)c1ccc2cccnc2c1O)c1ccccc1 (stereo not drawn)	7.5*	-4	-1	72*	0	1
FC(F)(F)c1ccc(Cn2cnc3c(NCCOc4ccccc4)nc(Nc4cnccn4)nc32)cc1	-1	-1	0	2	.	.
CCc1[nH]n2c(=O)c(Cl)c(C)nc2c1-c1cccs1	7.3*	2	0	8	0	7
CCOc1ccccc1OCCN1CCOCC1	0	3	0	1	.	.
COc1ccccc1Cn1c(SCc2ccccc2F)nc2ccccc2c1=O	0	2	0	2	.	.
COc1cc(NC(=O)c2sc3nc4n(c(=O)c3c2C)CCCC4)cc(OC)c1OC	12*	-6	0	-8	0	-1
CSc1ncccc1C(=O)OCCOc1ccc(Br)cc1	6.3*	-17	0	-2	0	-3
COc1ccccc1NS(=O)(=O)c1ccc(CN2C(=O)c3cccnc3C2=O)cc1	7.3*	11	0	11	0	-4
CCCC(=O)Nc1ccccc1NC(=O)C(C)Oc1ccccc1 (stereo not drawn)	-1	8	1	14	.	.
CCN(CC)c1n[nH]c(-c2cccc(Cl)c2)n1	5.3*	14	0	-30	-1	-8
COc1ccc(-c2nnc(SCC(=O)Nc3ccc(N4CCOCC4)cc3)o2)cc1	6.1*	0	0	17	-1	-8
CCC(=O)NCCSc1ncc(-c2ccccc2)[nH]1	5.2*	5	0	-14	-1	-2
CC1=CC(C)C(CNCCN2CCNCC2)C(C)C1 (stereo not drawn)	4.9*	-8	0	-7	0	1
O=C(NC1CCS(=O)(=O)C1)c1nc(SCc2ccccc2)ncc1Cl (stereo not drawn)	-2	6	1	9	.	.
CC(C)n1cnc2c(NCCN3CCOCC3)nc(Nc3ccc(-n4ccnc4)cc3)nc21	6.2*	12	0	15	-2	-15
O=C(NCc1ccc2c(c1)OCO2)c1ccc(Br)s1	6.2*	2	0	-2	0	4
COc1ccc(S(=O)(=O)NC(C)C(N)=O)cc1 (stereo not drawn)	6.0*	3	0	3	0	2
C=CCOC(=O)c1[nH]c2c(c1C)C(=O)CC(c1ccc(OC)c(OC)c1)C2 (stereo not drawn)	0	17	0	3	.	.
O=c1c(-c2ccc(Cl)cc2)coc2cc(O)ccc12	-4	4	0	16	.	.
Oc1ccc(C2CNCCc3c2cc(O)c(O)c3Cl)cc1 (stereo not drawn)	6.6*!	-17	1	-12	0	1
CC(C)N(CCNC(=O)c1cccc(NCCCN2CCCC2=O)c1)C(C)C	5.0*	3	0	-1	-1	5
SMILES	GPR151 ag	MITF inh	FBW7 activator	TEAD-YAP block	GPR151 conf act	GPR119 counter
O=C(c1ccco1)N1C2CCC1CC(c1ccc(F)cc1)C2 (stereo not drawn)	8.6*	-6	0	-6	0	2
Cc1cc(N2C(=O)NC(=O)/C(=C\c3ccccc3OCC#N)C2=O)ccc1Br	5.6*	-7	0	0	1	19
Cc1ccc(CNC(=O)CCCCCn2c(SCc3cc(C)ccc3C)nc3ccsc3c2=O)cc1	1	-6	0	-2	.	.
CCCCC(C(=O)OC)N1C(=O)c2cc(Cl)c(Cl)cc2C1=O (stereo not drawn)	7.6*	-2	0	-1	0	5
CN(C)CCOCCOc1cccc(Oc2ccccc2)c1	2	51	0	-9	.	.
Cc1cc(C(=O)Nc2ccccc2C(F)(F)F)on1	5.3*	7	0	-6	1	4
Cc1cc(I)ccc1NC(=O)Cc1ccccc1	6.1*	-2	0	4	0	-1
CCOC(=O)/C(Cl)=N\Nc1ccccc1	0	31	0	16	.	.
Fc1ccc(-n2ncc3c(NC4CCCC4)ncnc32)cc1	0	-6	0	-22	.	.
CCOC(=O)C1=C(C)N=c2s/c(=C/c3cc(C)n(-c4ccc(Br)cc4)c3C)c(=O)n2C1c1ccc(OC)cc1 (stereo not drawn)	0	9	1	6	.	.
CC1=C(C(=O)OCC2CCCO2)C(c2cccc([N+](=O)[O-])c2)C2=C(CCCC2=O)N1 (stereo not drawn)	6.1*	4	0	8	0	8
CC1=C(C(=O)OCCc2ccccc2)C(c2cc3c(cc2Cl)OCO3)C2=C(CCCC2=O)N1 (stereo not drawn)	0	1	0	-11	.	.
O=C(O)c1ccc(N2C(=O)/C(=C\c3ccco3)SC2=S)cc1O	0	38	0	-8	.	.
OC1CCN(c2cc(-c3ccccc3)nc(-c3cccnc3)n2)CC1	-1	12	0	8	.	.
COc1ccc(OC)c(CC2(NC(=O)c3ccccc3)N=C3C=C(C)C=CN3C2=O)c1 (stereo not drawn)	1	-5	0	1	.	.
CCC(=O)N1CCc2cc(S(=O)(=O)Nc3cccc(OC)c3)ccc21	1	8	0	10	.	.
O=C1Cc2cc(S(=O)(=O)N3CCCC3)cc3c2N1CCC3	0	17	0	11	.	.
CCOC(=O)C(C#N)C1(c2ccc(F)cc2)CCOC(C)(CC)C1 (stereo not drawn)	-1	-2	0	7	.	.
CC(C)C1N=C2c3ccccc3N=C(SCC(=O)NCCc3ccccc3)N2C1=O (stereo not drawn)	5.8*	-1	0	-6	0	4
COc1ccc(C(=O)Nc2ccc3sc(C)nc3c2)cc1	-1	9	0	-23	.	.
O=C(NCCCN1CCCCCC1)C(c1ccccc1)C1CCCCC1 (stereo not drawn)	5.3*	-9	0	.	0	1
